PubChem BioAssay (NCI)
The panel holds about 79,000 compounds, 15% with a hit somewhere; the sample as a whole holds those more often. Calls of active or inactive are those of the source. Rule as the data show it: active = growth inhibition above about 70%; inactive = the rest.

Experiments:
[1] = NCI Yeast Anticancer Drug Screen. Data for the rad52 strain (AID 147);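 also: 0% = growth of vehicle-treated control cultures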; conditions: S. cerevisiae rad52 mutant growth inhibition, hits give high values
Summary of the method: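 Genetically altered yeast (DNA damage repair defect) treated with compound; inhibition calculated relative to vehicle.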

[2] = NCI Yeast Anticancer Drug Screen. Data for the wt1 strain (AID 149);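 also: 0% = growth of vehicle-treated wt1 cultures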; conditions: S. cerevisiae wt1 strain (SPY 50644) growth inhibition, hits give high values
Summary of the method: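 Compounds are added to wt1 yeast cultures. Growth is then measured. Inhibition is expressed relative to vehicle-treated controls.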

[3] = NCI Yeast Anticancer Drug Screen. Data for the rad50EPP+ strain (AID 151);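 also: 0% = growth of vehicle-treated control cultures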; conditions: S. cerevisiae rad50 mutant strain, hits give high values
Summary of the method: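 Strain rad50EPP+; compound exposure; % growth inhibition vs vehicle.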

[4] = NCI Yeast Anticancer Drug Screen. Data for the mgt1 strain (AID 153); conditions: S. cerevisiae mgt1 mutant growth inhibition, hits give high values
Summary of the method: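 Read-out: yeast growth inhibition vs vehicle control. Strain mgt1, drawn from a panel altered in DNA damage repair or cell cycle control.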

[5] = NCI Yeast Anticancer Drug Screen. Data for the rad50 strain (AID 155);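 also: 0% = growth of vehicle-only cultures of the same strain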; conditions: S. cerevisiae rad50 strain growth inhibition, hits give high values
Summary of the method: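 Inhibition values express reduced yeast growth in compound-treated cultures relative to vehicle-treated controls.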

[6] = NCI Yeast Anticancer Drug Screen. Data for the mec2-1 strain (AID 157); conditions: S. cerevisiae mec2-1 strain, hits give high values
Summary of the method: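 Cells of the genetically defined mec2-1 yeast strain are incubated with test compound. Inhibition of growth is calculated against vehicle-treated controls.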

[7] = NCI Yeast Anticancer Drug Screen. Data for the rad14 strain (AID 159);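 also: 0% = growth of vehicle-treated control cultures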; conditions: S. cerevisiae rad14 strain growth inhibition, hits give high values
Summary of the method: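 A mutant yeast strain defective in DNA damage repair is treated with compound; inhibition of its growth is scored against untreated, vehicle-exposed cultures.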

[8] = NCI Yeast Anticancer Drug Screen. Data for the sgs1 mgt1 strain (AID 161);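 also: 0% = growth of cultures given vehicle only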; conditions: S. cerevisiae sgs1 mgt1 strain, hits give high values
Summary of the method: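 Inhibition of yeast growth, normalised to vehicle-treated controls, is reported for a strain bearing genetic alterations in DNA damage repair.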

[9] = NCI Yeast Anticancer Drug Screen. Data for the CLN2oe strain (AID 163);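 also: 0% = growth of vehicle-only control cultures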; conditions: S. cerevisiae CLN2oe strain, hits give high values
Summary of the method: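 Strain altered in cell-cycle control, incubated with compound; growth compared to solvent-treated controls.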

[10] = NCI Yeast Anticancer Drug Screen. Data for the cln2 rad14 strain (AID 165);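 also: 0% = growth equal to vehicle treated cultures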; conditions: S. cerevisiae cln2 rad14 strain, hits give high values
Summary of the method: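 The screen exposed genetically defined yeast (cln2 rad14) to test compounds and scored growth inhibition relative to vehicle-treated controls.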

[11] = NCI Yeast Anticancer Drug Screen. Data for the bub3 strain (AID 167); conditions: S. cerevisiae bub3 mutant strain, hits give high values
Summary of the method: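 Steps: expose the mutant yeast strain to compound; grow alongside vehicle-treated cultures; measure growth; express inhibition against the vehicle cultures.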

[12] = NCI Yeast Anticancer Drug Screen. Data for the wt2 strain (AID 169);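 also: 0% = growth of vehicle-treated yeast cultures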; conditions: S. cerevisiae wt2 strain growth inhibition, hits give high values
Summary of the method: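 Steps: yeast strain treated with compound; growth recorded; inhibition calculated relative to cultures given vehicle alone.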

[13] = NCI Yeast Anticancer Drug Screen. Data for the mlh1 strain (AID 171);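 also: 0% = growth of vehicle-treated control cultures of the same strain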; conditions: S. cerevisiae mlh1 strain growth inhibition, hits give high values
Summary of the method: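 Yeast screen: mutant strain plus compound, growth scored against vehicle control wells.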

[14] = NCI Yeast Anticancer Drug Screen. Data for the sgs1 strain (AID 173);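 also: 0% = growth of vehicle-only control cultures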; conditions: S. cerevisiae sgs1 mutant, hits give high values
Summary of the method: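 Inhibition of yeast growth served as the measure. The mutant strain was treated with each compound, and growth was normalised to cultures receiving vehicle alone.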

[15] = NCI Yeast Anticancer Drug Screen. Data for the mlh1 rad18 strain (AID 175); conditions: S. cerevisiae mlh1 rad18 strain growth inhibition, hits give high values
Summary of the method: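 Compound-treated yeast growth, normalised to vehicle controls. Strain bears defined DNA repair mutations.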

[16] = NCI Yeast Anticancer Drug Screen. Data for the rad18 strain (AID 177); conditions: S. cerevisiae rad18 mutant growth inhibition, hits give high values
Summary of the method: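 Inhibition values reflect reduced yeast growth compared with vehicle-treated controls, using a strain engineered with a DNA damage repair defect.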

[17] = at 5.0 µM (retest, dose inferred, filed as 0.5)
[18] = at 50.0 µM (retest, dose inferred, filed as 5.0)

Measured: growth inhibition

COc1ccc(N2CN(C)CSC2=S)cc1
active: [1]; at 100.0 µM 72% | [3]; at 33.0 µM 81% | [3]; at 100.0 µM 90% | [5]; [18] 95% | [5]; at 100.0 µM 83% | [6]; [17] 73% | [6]; [18] 96% | [6]; at 100.0 µM 75% | [11]; [18] 83% | [11]; at 100.0 µM 73% | [14]; at 100.0 µM 71% | [15]; [18] 97%
inactive: [1]; at 1.2 µM -27% | [1]; at 3.7 µM -11% | [1]; at 11.0 µM -1% | [1]; at 33.0 µM 43% | [2]; at 1.2 µM -18% | [2]; at 3.7 µM -14% | [2]; at 11.0 µM -22% | [2]; at 33.0 µM -1% | [2]; at 100.0 µM 58% | [3]; at 1.2 µM -36% | [3]; at 3.7 µM 10% | [3]; at 11.0 µM 58% | [4]; at 1.2 µM -51% | [4]; at 3.7 µM -48% | [4]; at 11.0 µM -36% | [4]; at 33.0 µM -11% | [4]; at 100.0 µM 61% | [5]; at 1.2 µM -20% | [5]; at 3.7 µM 3% | [5]; [17] 61% | [5]; at 11.0 µM 25% | [5]; at 33.0 µM 63% | [5]; at 50.0 µM 10.6% | [6]; at 1.2 µM -17% | [6]; at 3.7 µM -29% | [6]; at 11.0 µM -22% | [6]; at 33.0 µM -2% | [6]; at 50.0 µM 8.85% | [7]; at 1.2 µM -24% | [7]; at 3.7 µM -22% | [7]; at 11.0 µM -21% | [7]; at 33.0 µM -11% | [7]; at 100.0 µM 40% | [8]; [17] -20% | [8]; [18] 59% | [9]; at 1.2 µM -23% | [9]; at 3.7 µM -23% | [9]; at 11.0 µM -39% | [9]; at 33.0 µM -9% | [9]; at 100.0 µM 24% | [10]; [17] 22% | [10]; [18] 59% | [11]; at 1.2 µM -12% | [11]; at 3.7 µM -11% | [11]; [17] 35% | [11]; at 11.0 µM -12% | [11]; at 33.0 µM 32% | [12]; at 1.2 µM -25% | [12]; at 3.7 µM -15% | [12]; at 11.0 µM -22% | [12]; at 33.0 µM -7% | [12]; at 100.0 µM 58% | [13]; at 1.2 µM -53% | [13]; at 3.7 µM -52% | [13]; at 11.0 µM -48% | [13]; at 33.0 µM -3% | [13]; at 100.0 µM 57% | [14]; at 1.2 µM -43% | [14]; at 3.7 µM -41% | [14]; at 11.0 µM -39% | [14]; at 33.0 µM 7% | [15]; [17] 51% | [15]; at 50.0 µM 56.4% | [16]; at 1.2 µM -67% | [16]; at 3.7 µM -64% | [16]; at 11.0 µM -53% | [16]; at 33.0 µM -41% | [16]; at 100.0 µM 52%

Cc1ccc2c(ccc(/C=C/c3ccc(O)c4ncccc34)[n+]2C)c1
inactive: [1]; at 1.2 µM 17% | [1]; at 3.7 µM 46% | [2]; at 1.2 µM 4% | [2]; at 3.7 µM 30% | [3]; at 1.2 µM 3% | [3]; at 3.7 µM 27% | [3]; at 11.0 µM 60% | [4]; at 1.2 µM 8% | [4]; at 3.7 µM 40% | [5]; at 1.2 µM 1% | [5]; at 3.7 µM 41% | [5]; [17] 40% | [6]; at 1.2 µM 10% | [6]; at 3.7 µM 37% | [6]; [17] 43% | [7]; at 1.2 µM -15% | [7]; at 3.7 µM 37% | [8]; [17] 23% | [9]; at 1.2 µM -6% | [9]; at 3.7 µM 18% | [10]; [17] 17% | [11]; at 1.2 µM 18% | [11]; at 3.7 µM 33% | [11]; [17] 10% | [13]; at 1.2 µM 15% | [13]; at 3.7 µM 60% | [14]; at 1.2 µM 18% | [14]; at 3.7 µM 45% | [15]; [17] 58%
active: [1]; at 11.0 µM 89% | [1]; at 33.0 µM 94% | [1]; at 100.0 µM 81% | [2]; at 11.0 µM 85% | [2]; at 33.0 µM 94% | [2]; at 100.0 µM 81% | [3]; at 33.0 µM 87% | [3]; at 100.0 µM 79% | [4]; at 11.0 µM 84% | [4]; at 33.0 µM 95% | [4]; at 100.0 µM 82% | [5]; at 11.0 µM 88% | [5]; at 33.0 µM 93% | [5]; [18] 93% | [5]; at 100.0 µM 74% | [6]; at 11.0 µM 89% | [6]; at 33.0 µM 93% | [6]; [18] 94% | [6]; at 100.0 µM 77% | [7]; at 11.0 µM 90% | [7]; at 33.0 µM 94% | [7]; at 100.0 µM 77% | [8]; [18] 98% | [8]; at 50.0 µM 82% | [9]; at 11.0 µM 78% | [9]; at 33.0 µM 90% | [9]; at 100.0 µM 77% | [10]; [18] 95% | [10]; at 50.0 µM 84% | [11]; at 11.0 µM 87% | [11]; at 33.0 µM 91% | [11]; [18] 98% | [11]; at 50.0 µM 84.9% | [11]; at 100.0 µM 74% | [13]; at 11.0 µM 85% | [13]; at 33.0 µM 95% | [13]; at 100.0 µM 78% | [14]; at 11.0 µM 82% | [14]; at 33.0 µM 92% | [14]; at 100.0 µM 78% | [15]; [18] 91%

COc1ccc(N=N/C(=N\NC(=O)c2cc(Br)ccc2O)c2ccc(N(CCC#N)CCC#N)cc2OC)cc1
inactive: [1]; at 1.2 µM 29% | [1]; at 3.7 µM 44% | [1]; at 11.0 µM 44% | [1]; at 33.0 µM 57% | [2]; at 1.2 µM 15% | [2]; at 3.7 µM 17% | [2]; at 11.0 µM 9% | [2]; at 33.0 µM 5% | [2]; at 100.0 µM 51% | [3]; at 1.2 µM -4% | [3]; at 3.7 µM -7% | [3]; at 11.0 µM -11% | [3]; at 33.0 µM -19% | [3]; at 100.0 µM 24% | [4]; at 1.2 µM 33% | [4]; at 3.7 µM 35% | [4]; at 11.0 µM 24% | [4]; at 33.0 µM 46% | [4]; at 100.0 µM 69% | [5]; at 1.2 µM 46% | [5]; at 3.7 µM 43% | [5]; [17] 20% | [5]; at 11.0 µM 49% | [5]; at 33.0 µM 59% | [5]; [18] 25% | [5]; at 50.0 µM 45.1% | [7]; at 1.2 µM 33% | [7]; at 3.7 µM 26%
active: [1]; at 100.0 µM 71% | [5]; at 100.0 µM 82%
